aSyn 5UTR act: Activators via SNCA 5'UTR binding, MLPCN; alpha-synuclein 5'UTR reporter, activators screen; activity score, % (tested at 7.5 µM), hits read low; 300,000 tested, 7.1% active; AID 1814; in the data active = activity score below about -60%
Hits are given with their value; i = inactive. The list is a sample of the results.

SMILES	aSyn 5UTR act
CC(Cc1cccs1)NC(=O)Nc1ccc(Cl)cc1 (configuration not stated)	-220.9
CC(C)n1cnc2cc(NC(=O)c3ccco3)ccc21	-71.2
CCOC(=O)c1c(N/N=C/c2cccnc2)n[nH]c1C	-157
COc1ccccc1N(Cc1ccccc1)S(=O)(=O)c1cccc(C(=O)Nc2ccc(C(C)=O)cc2)c1	-88
COc1ccc2c(c1OC)C(=O)N1c3ccccc3COC21 (configuration not stated)	-140
COc1cc2[nH]c(C(=O)N3CCc4ccccc43)cc2c(OC)c1OC	-93.3
COc1ccc(-c2nc(CS(=O)CC(=O)NCCC3=CCCCC3)c(C)o2)cc1 (configuration not stated)	-86
O=C(N/N=C\c1ccc([N+](=O)[O-])s1)c1cncc(Br)c1	i
CC(=O)N1CCN(c2ccc(NC(=O)c3ccc(C(C)(C)C)cc3)cc2)CC1	-96
Cc1c(C(=O)Nc2ccc(Cl)cn2)oc2ccccc12	-91
CCOc1ccc(/C=C2/Sc3ccc(C(=O)N4CCN(C(=O)c5ccco5)CC4)cc3N(C)C2=O)cc1OC	i
Nc1c(C(=O)NCc2ccco2)sc2nc3c(cc12)C(=O)CCC3	-94.4
COc1ccc(-c2csc(NC(=O)c3ccoc3C)n2)cc1	-124
Cc1nn(C)cc1/C=C/C(=O)c1ccccc1	-110
COc1ccc(-c2nc(C#N)c(NCc3ccco3)o2)cc1	-182
O=C(Nc1ccc(NC(=O)c2cccs2)cc1)c1ccco1	-231.9
Cc1cc(C)nc(Sc2ccc3nnnn3n2)n1	-72
O=C1CN(c2nc(-c3cccs3)nc3sc4c(c23)CCCC4)CCN1	-109
CC(=O)Nc1nc(-c2ccc3c(c2)OCO3)cs1	-129.9
Cc1cc(NC(=O)c2ccc(C)c(C)c2)no1	-106
CN(C(=O)COc1ccccc1C(=O)NCCc1ccccc1)c1ccccc1	-98
O=C(Nc1ccc(Cc2ccncc2)cc1)c1cccs1	-65.7
O=C(NCCc1ccccc1)c1ccc(-n2cnnn2)cc1	-66
CCOc1ccc(/C=N/N2C(C)CCCC2C)cc1 (configuration not stated)	-77
COc1ccc(NS(=O)(=O)c2cc(C)ccc2C)cc1	-67
SMILES	aSyn 5UTR act
Clc1ccc(CSc2nnc3ccccn23)c(Cl)c1	-74.8
Cc1ccc(-c2cc(C(=O)NC3CCCC3)no2)cc1	-140.6
O=C(Nc1nc2ccc(Cl)cc2s1)[C@@H]1CCCN1C(=O)c1cccs1	-92
CCOc1cccc(C(=O)NC2CCCCC2)c1	-67
Cc1cc(C(=O)CN2C(=O)c3ccccc3S2(=O)=O)c(C)n1-c1ccccc1	i
CCC(Sc1nncn1C)C(=O)Nc1nnc(-c2ccccc2Cl)s1 (configuration not stated)	-63.9
COc1ccc(-c2nnc(SCC(=O)c3cccs3)o2)cc1	-140
O=C(c1ccc(Cl)c([N+](=O)[O-])c1)N(c1ccccn1)c1ccccn1	-98
COc1ccccc1OCC(=O)Nc1nc(C)c(C)s1	-83.0
COc1ccc(C(NC(=O)C(C)C)c2ccc3cccnc3c2O)cc1 (configuration not stated)	i
CCc1ccc2c(c1)C1(NN=C(c3cccc4ccccc34)S1)C(=O)N2 (configuration not stated)	i
c1ccc(OCCOc2ncnc3sccc23)cc1	-126
Cc1ccc(NC(=O)c2cc3cc(OC(F)(F)F)ccc3[nH]2)cc1	-77
Nc1c(C(=O)Nc2ccc3c(c2)OCCO3)nnn1Cc1cccc(Cl)c1	-152.9
C/C(=N/Nc1ccc([N+](=O)[O-])cc1)c1ccc(C)cc1C	-89.1
CC(C)Cn1c(=O)c(C(=O)Nc2ccncc2)c(O)c2ccccc21	i
CCOc1ccc(C(=O)Nc2nc3ccccc3[nH]2)cc1OCC	-172.0
COc1cccc(-c2cc(C(=O)N3CCCc4ccccc43)no2)c1	-126
O=C(c1cc(COc2c(F)cccc2F)on1)N1CCCCCC1	-99
O=c1nc(/C=C/c2ccc(-c3ccc(F)cc3)o2)cc(C(F)(F)F)[nH]1	-62
COc1ccccc1OCc1cc(C(=O)N2CCCC(OCc3cccnc3)C2)no1 (configuration not stated)	-133.5
Cc1ccsc1/C=N/N1CCN(c2ccccc2)CC1	-148
Cc1ccc(NC(=O)N2CCCC2)cc1Cl	-73
c1ccc(-c2noc(C34CC5CC(CC(C5)C3)C4)n2)cc1	-69.5
Cc1ccc2cc(/C=C/C(=O)c3ccco3)c(Cl)nc2c1	-121
SMILES	aSyn 5UTR act
C/C(=N\NC(=O)CC(C)C)c1ccc(N2CCCCC2)cc1	-62.0
O=C(Nc1ccccc1)Nc1cccc2nsnc12	-272.2
CCOC(=O)C1(Cc2ccccc2)CCCN(C(=O)c2cnn(CC)c2)C1 (configuration not stated)	-78
COc1c(C(=O)Nc2nnc(C3CC3)s2)csc1Cl	-97
Cc1ccc(NC(=S)NNC(=O)c2ccccc2OC(F)F)cc1	-86.7
O=C(CSc1nc2ccsc2c(=O)n1NC(=O)c1ccccc1)Nc1nccs1	-82
N#C/C(C(=O)N1CCCCC1)=C1\Nc2ccccc2S1	-104
C[C@@H](C(=O)Nc1ccc2c(c1)OCCO2)n1nnc2ccccc2c1=O	-89
O=C(NCCc1ccc(F)cc1)c1coc(=O)c(Br)c1	-64
O=C(c1cc([N+](=O)[O-])ccc1N1CCOCC1)N1CCN(c2ccccc2)CC1	i
O=C(/C=C/c1c(F)cccc1Cl)N1CCc2ccccc2C1	-85.1
CCS(=O)(=O)Nc1cccc(-c2nc3cccnc3s2)c1	-62
Cc1ccc(C(=O)Nc2ccn(Cc3ccc(F)cc3)n2)o1	-65.4
Cc1ccc(-c2cc(C(=O)NC3CCCCC3)no2)cc1	-163
O=C(NCC(=O)N1CCc2ccccc2C1)c1ccccc1Cl	-101
C=CCSc1nnc(NC(=O)C2=COCCO2)s1	-82
O=C(O)c1cc(N/N=C/C=C/c2ccccc2)ccc1Cl	-179.2
O=C(NCCc1ccccc1)c1ccc(Cl)c([N+](=O)[O-])c1	-99
Cc1cc(NC(=O)COc2cccc(C)c2C)no1	-66
N#C/C(=C\c1ccccn1)c1nc2ccccc2s1	-74
Oc1ccccc1-c1cc(-c2ccco2)[nH]n1	-256
Cc1ccc2c(c1)COc1c3ccc(C(=O)N[C@@H](C)CO)cc3nn1-2	-154
CCC(=O)Nc1ccc(NC(=O)C23CC4CC(CC(C4)C2)C3)cn1	-93.5
COC(=O)c1ccccc1NC(=O)c1noc2c1CCCC2	-79
Cc1oc(C(C)(C)C)cc1C(=O)Nc1ccc(C(=O)O)cc1	-93
SMILES	aSyn 5UTR act
O=C(Cn1nc(-c2ccccc2)c2ccccc2c1=O)Nc1ccccn1	-66
CC(C)N1C(=O)CN(C2CCCCCC2)C(=O)C1c1ccccc1F (configuration not stated)	-140.3
CCOC(=O)CSc1nc2cc(OCC)ccc2cc1C#N	-209.5
CNc1ncc(C(=O)c2ccc(Cl)cc2)s1	-124.2
COc1cc(C(=O)OCC#N)ccc1OCc1c(C)noc1C	-66.4
Cc1nc2sc(-c3ccccc3)cc2c(=O)n1-n1cccc1	-189.4
CCCCn1c(=O)[nH]c(=O)c2c1nc(Cn1ncc(Cl)c(Cl)c1=O)n2CCC	-106
O=C(Nc1ccc2c(c1)COC2=O)c1ccc(Cl)c(Cl)c1	-143
CC(=O)Oc1ccc(Oc2ccc(-c3noc(C)n3)cc2)cc1	-76.7
COc1ccc2c(c1OC)CN1CCc3cc4c(cc3[C@@H]1[C@@H]2O)OCO4	-69
c1ccc(OCCCc2nc(-c3ccccn3)no2)cc1	-85
Cc1ccccc1/C=N\NC(=O)c1ccccc1-n1cccc1	-65.4
CCNC(=S)NNC(=O)c1csc(C(C)C)c1	-76
O=[N+]([O-])c1ccccc1/C=N/N1CCN(c2ccccn2)CC1	-79
COc1cc2[nH]c(C(=O)Nc3ccc(F)cc3)cc2c(OC)c1OC	-229
O=C(Cn1ncc(Cl)c(Cl)c1=O)N1CCc2ccccc21	i

High-throughput results: PubChem, Broad Institute
